# From PubChem BioAssay (EPA / NIEHS)
# Several values for one entry are separate records, joined by “and”; a condition that tells them apart may be missing. Equal values may be shown once. Inconclusive results are not listed. A structure can be active in one record and inactive in another. Activity calls are given as the source filed them. The calls were made as follows, unless noted: active = hit-call score of the fitted dose curve at least 0.9, where 1 is the maximum; inconclusive = response in the unintended direction; inactive = score below 0.9.
# Assays:
# [1] = system: chicken Androgen Receptor (AR), gene 422165; test: ATG_chAR_XSP2: Attagene TRANS-FACTORIAL Multi-Species (XSP2) HepG2 Assay for chicken Androgen Receptor (AR) (AID 2283819);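 also: hits raise reporter mRNA above DMSO so potency is for activation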
# How it was run: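 HepG2 cells transiently transfected with chicken AR–GAL4 chimeric reporter constructs, stimulated with 3 nM 6-alpha-fluorotestosterone plus 1.5 nM norgestrel, dosed 24 h. Reporter mRNA quantified by RT-PCR and capillary electrophoresis; gain of signal fitted versus DMSO.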
# [2] = system: frog Estrogen Receptor (ER), gene 398734; test: ATG_frER1_XSP2: Attagene TRANS-FACTORIAL Multi-Species (XSP2) HepG2 Assay for frog Estrogen Receptor (ER) (AID 2283821);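 also: hits raise reporter mRNA above DMSO baseline so potency means agonist or activator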
# How it was run: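 HepG2, transient MRTU transfection, chimeric NR-GAL4/UAS reporters; 24 h compound exposure, 24-well. Readout: reporter mRNA via RT-PCR + capillary electrophoresis, fluorescence. Positive fit vs DMSO baseline.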
# [3] = system: zebrafish Estrogen Receptor (ER2b), gene 317733; test: ATG_zfER2b_XSP2: Attagene TRANS-FACTORIAL Multi-Species (XSP2) HepG2 Assay for zebrafish Estrogen Receptor (ER2b) (AID 2283823);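 also: fitted upward as reporter gain over DMSO so potency reflects activation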
# How it was run: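 In this multiplexed trans-activation format, HepG2 cells expressing exogenous NR-Gal4 fusions drive GAL4-UAS reporters. Exposure lasts 24 h, and reporter mRNA induction is read by RT-PCR with capillary electrophoresis detection.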
# [4] = system: frog Androgen Receptor (AR), gene 399456; test: ATG_frAR_XSP2: Attagene TRANS-FACTORIAL Multi-Species (XSP2) HepG2 Assay for frog Androgen Receptor (AR) (AID 2283824);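 also: actives raise reporter signal above DMSO so AC50 reflects agonist-like induction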
# How it was run: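 HepG2 cells transiently transfected with GAL4-UAS reporter units and frog (Xenopus laevis) AR-Gal4 chimera; reporter mRNA measured 24 h after dosing by RT-PCR and capillary electrophoresis. Gain of signal fitted relative to DMSO baseline.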
# [5] = target: Peroxisome proliferator-activated receptor gamma (Homo sapiens) (UniProt P37231); test: ATG_hPPARg_XSP2: Attagene TRANS-FACTORIAL Multi-Species (XSP2) HepG2 Assay for human Peroxisome Proliferator-activated Receptor gamma (PPARg) (AID 2283829);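 also: actives raise reporter mRNA above DMSO so AC50 reflects PPARg activation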
# How it was run: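 Multiplexed transactivation in transfected HepG2 liver cells. Gal4-chimeric receptor activity reported as induced reporter transcript after 24 h.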
# [6] = target: mouse Peroxisome Proliferator-activated Receptor gamma (PPARg), Pparg (gene 19016) (UniProt P37238); test: ATG_mPPARg_XSP2: Attagene TRANS-FACTORIAL Multi-Species (XSP2) HepG2 Assay for mouse Peroxisome Proliferator-activated Receptor gamma (PPARg) (AID 2283830);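 also: hits are gains in reporter mRNA above DMSO so AC50 marks activation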
# How it was run: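 HepG2 cells transiently transfected with GAL4-UAS reporter units for chimeric NR-Gal4 proteins including mouse PPARg, exposed 24 h; medium contained 3 nM 6-alpha-fluorotestosterone and 1.5 nM norgestrel. Reporter mRNA quantified by RT-PCR, HpaI digestion and capillary electrophoresis, vs DMSO.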
# [7] = target: Nuclear receptor subfamily 1 group I member 2 (Mus musculus) (UniProt O54915); test: ATG_mPXR_XSP2: Attagene TRANS-FACTORIAL Multi-Species (XSP1) HepG2 Assay for mouse Pregnane X Receptor (PXR) (AID 2283831)
# How it was run: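 Human liver HepG2 cells expressing exogenous receptor-GAL4 chimeras were exposed to test chemicals for 24 h. Induction of reporter mRNA was scored as gain of fluorescence signal over DMSO controls.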
# [8] = target: zebrafish Thyroid Hormone Receptor alpha (TRa), thraa (gene 30670) (UniProt Q98867); test: ATG_zfTRa_XSP2: Attagene TRANS-FACTORIAL Multi-Species (XSP1) HepG2 Assay for zebrafish Thyroid Hormone Receptor alpha (TRa) (AID 2283832);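 also: actives raise zebrafish TRa-Gal4 reporter transcript above DMSO baseline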
# How it was run: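 Chimeric receptor-Gal4 activity was assessed in transfected human liver HepG2 cells 24 h after dosing, using reporter transcript levels detected by RT-PCR and capillary electrophoresis. DMSO served as baseline.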
# [9] = system: zebrafish Peroxisome Proliferator-activated Receptor gamma (PPARg), gene 557037; test: ATG_zfPPARg_XSP2: Attagene TRANS-FACTORIAL Multi-Species (XSP2) HepG2 Assay for zebrafish Peroxisome Proliferator-activated Receptor gamma (PPARg) (AID 2283833);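 also: actives increase reporter signal over DMSO so AC50 reflects activation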
# How it was run: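 Cell-based transactivation of a chimeric zebrafish PPARg-GAL4 receptor was assessed in transiently transfected HepG2 cells after 24 h of treatment. Reporter mRNA induction, detected fluorescently after RT-PCR, was analysed in the positive direction against DMSO.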
# [10] = system: turtle Thyroid Hormone Receptor, alpha (TRa), gene 101949057; test: ATG_trTRa_XSP2: Attagene TRANS-FACTORIAL Multi-Species (XSP1) HepG2 Assay for turtle Thyroid Hormone Receptor, alpha (TRa) (AID 2283834);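 also: hits raise reporter mRNA over the DMSO baseline so AC50 marks activators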
# How it was run: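 Gain-of-signal reporter transcription measured in transiently transfected HepG2 at 24 h post-dose. Fluorescent RT-PCR products were resolved by capillary electrophoresis and compared with DMSO vehicle.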
# [11] = ATG_M_61_XSP2: Attagene TRANS-FACTORIAL Multi-Species (XSP2) HepG2 Assay for M61 Transcription Factor (Internal Marker) (AID 2283835; active = hit-call score of the fitted dose curve at least 0.9, where 1 is the maximum; inactive = score below 0.9;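 also: active means a rise in signal above the DMSO baseline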)
# How it was run: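 HepG2 cells transiently transfected with multiple GAL4-UAS reporter units; 3 nM 6-alpha-fluorotestosterone and 1.5 nM norgestrel present to stimulate androgen receptor. After 24 h compound exposure, reporter mRNA measured by RT-PCR and capillary electrophoresis fluorescence, gain-of-signal versus DMSO baseline.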
# [12] = target: zebrafish Thyroid Hormone Receptor beta (TRb), thrb (gene 30607) (UniProt Q9PVE4); test: ATG_zfTRb_XSP2: Attagene TRANS-FACTORIAL Multi-Species (XSP1) HepG2 Assay for zebrafish Thyroid Hormone Receptor beta (TRb) (AID 2283836);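 as to AC50: potency for induction of reporter signal above DMSO so agonist direction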
# How it was run: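 Fluorescence of labelled reporter cDNA fragments, separated by capillary electrophoresis, gives mRNA induction from exogenous NR-Gal4 chimeras in transiently transfected HepG2 cells after 24 h dosing; 3 nM 6-alpha-fluorotestosterone and 1.5 nM norgestrel included in the run.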
# [13] = target: human Thyroid hormone Receptor alpha (TRa), THRA (gene 7067) (UniProt P10827); test: ATG_hTRa_XSP2: Attagene TRANS-FACTORIAL Multi-Species (XSP2) HepG2 Assay for human Thyroid hormone Receptor alpha (TRa) (AID 2283838)
# How it was run: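 HepG2 cells transiently transfected with multiplexed GAL4-UAS reporter units and exogenous NR-GAL4 chimeras; 24 h chemical exposure with 3 nM 6-alpha-fluorotestosterone and 1.5 nM norgestrel present. Reporter mRNA measured by RT-PCR, FAM labelling, HpaI digestion, capillary electrophoresis; gain-of-signal versus DMSO.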
# [14] = target: frog Thyroid hormone Receptor alpha (TRa), thra-a (gene 397942) (UniProt P15204); test: ATG_frTRa_XSP2: Attagene TRANS-FACTORIAL Multi-Species (XSP2) HepG2 Assay for frog Thyroid hormone Receptor alpha (TRa) (AID 2283839);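 as to AC50: AC50 reflects induction of frog TRa-driven reporter mRNA above DMSO baseline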
# How it was run: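 Frog thyroid receptor alpha was tested as an exogenous NR-Gal4 fusion in transiently transfected HepG2 cells. After 24 h chemical treatment, reporter mRNA induction was quantified by RT-PCR and capillary electrophoresis, with gain-of-signal analysed relative to DMSO.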
# [15] = target: human Thyroid hormone Receptor beta (TRb), THRB (gene 7068) (UniProt P10828); test: ATG_hTRb_XSP2: Attagene TRANS-FACTORIAL Multi-Species (XSP2) HepG2 Assay for human Thyroid hormone Receptor beta (TRb) (AID 2283840);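 also: actives raise reporter mRNA so potency reflects agonist-like gain of signal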
# How it was run: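 In this cell-based multiplex, HepG2 liver cells carrying transfected GAL4-UAS reporter constructs are exposed to chemical for 24 hours, then reporter transcripts are measured by RT-PCR with capillary electrophoresis, scored as gain of signal against DMSO.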
# [16] = system: zebrafish Androgen Receptor (AR), gene 100005148; test: ATG_zfAR_XSP2: Attagene TRANS-FACTORIAL Multi-Species (XSP2) HepG2 Assay for zebrafish Androgen Receptor (AR) (AID 2283825);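 also: hits raise reporter mRNA above DMSO so AC50 reflects agonist-type gain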
# How it was run: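 Zebrafish AR–GAL4 chimera transiently expressed with GAL4-UAS reporter in HepG2 cells, co-stimulated with 3 nM 6-alpha-fluorotestosterone and 1.5 nM norgestrel; 24 h dosing, reporter mRNA read by RT-PCR/capillary electrophoresis versus DMSO.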
# [17] = system: frog Estrogen Receptor (ER2), gene 100174814; test: ATG_frER2_XSP2: Attagene TRANS-FACTORIAL Multi-Species (XSP2) HepG2 Assay for frog Estrogen Receptor (ER2) (AID 2283828)
# How it was run: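 Human liver HepG2, transient MRTU transfection (TRANS format, exogenous NR–Gal4). 24 h cpd exposure. Total RNA → RT → PCR → FAM label → HpaI cut → CE. Positive direction vs DMSO.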
# [18] = ATG_XTT_Cytotoxicity_XSP2: Cytotoxicity Assessment in the Attagene TRANS-FACTORIAL Multi-Species (XSP2) HepG2 Assay (AID 2283837)
# How it was run: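 HepG2 cells, transiently transfected with multiple reporter constructs, exposed to chemical for 24 h. Cell number assessed with XTT fluorescence read-out; loss of signal fitted relative to DMSO.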
# [19] = target: Estrogen receptor (Homo sapiens) (UniProt P03372); test: ATG_hERa_XSP2: Attagene TRANS-FACTORIAL Multi-Species (XSP2) HepG2 Assay for human Estrogen Receptor (ERa) (AID 2283827)
# How it was run: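 HepG2 cells transiently transfected with multiplexed GAL4-UAS reporters driven by chimeric receptor-Gal4 proteins, dosed 24 h with 3 nM 6-alpha-fluorotestosterone and 1.5 nM norgestrel present. Reporter mRNA by RT-PCR and capillary electrophoresis; gain-of-signal fit versus DMSO.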
# [20] = ATG_M_19_XSP2: Attagene TRANS-FACTORIAL Multi-Species (XSP2) HepG2 Assay for M32 Transcription Factor (Internal Marker) (AID 2283822)
# How it was run: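 Internal background marker in a multi-species nuclear receptor TRANS panel: transfected HepG2 cells exposed 24 h, with 3 nM 6-alpha-fluorotestosterone and 1.5 nM norgestrel present. Readout is RT-PCR of reporter transcripts resolved by capillary electrophoresis, gain-of-signal versus DMSO.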
# Chain of mouse Peroxisome Proliferator-activated Receptor gamma (PPARg), Pparg (gene 19016) (P37238 whole entry, looked up, the tested form may be a part): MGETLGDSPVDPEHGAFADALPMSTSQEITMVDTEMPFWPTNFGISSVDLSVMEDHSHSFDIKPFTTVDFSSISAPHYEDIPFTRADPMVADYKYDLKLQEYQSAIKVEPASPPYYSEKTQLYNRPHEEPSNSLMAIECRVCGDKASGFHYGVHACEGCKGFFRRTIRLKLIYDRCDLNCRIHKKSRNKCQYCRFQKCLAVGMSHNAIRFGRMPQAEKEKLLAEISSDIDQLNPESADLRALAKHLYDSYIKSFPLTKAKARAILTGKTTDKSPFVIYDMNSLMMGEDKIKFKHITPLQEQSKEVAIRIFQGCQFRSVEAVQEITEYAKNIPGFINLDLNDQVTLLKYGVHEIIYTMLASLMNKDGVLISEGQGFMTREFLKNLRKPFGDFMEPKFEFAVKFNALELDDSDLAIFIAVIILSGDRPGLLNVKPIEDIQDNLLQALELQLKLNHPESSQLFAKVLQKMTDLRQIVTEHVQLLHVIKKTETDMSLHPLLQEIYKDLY
# Chain of frog Thyroid hormone Receptor alpha (TRa), thra-a (gene 397942) (P15204 whole entry, looked up, the tested form may be a part): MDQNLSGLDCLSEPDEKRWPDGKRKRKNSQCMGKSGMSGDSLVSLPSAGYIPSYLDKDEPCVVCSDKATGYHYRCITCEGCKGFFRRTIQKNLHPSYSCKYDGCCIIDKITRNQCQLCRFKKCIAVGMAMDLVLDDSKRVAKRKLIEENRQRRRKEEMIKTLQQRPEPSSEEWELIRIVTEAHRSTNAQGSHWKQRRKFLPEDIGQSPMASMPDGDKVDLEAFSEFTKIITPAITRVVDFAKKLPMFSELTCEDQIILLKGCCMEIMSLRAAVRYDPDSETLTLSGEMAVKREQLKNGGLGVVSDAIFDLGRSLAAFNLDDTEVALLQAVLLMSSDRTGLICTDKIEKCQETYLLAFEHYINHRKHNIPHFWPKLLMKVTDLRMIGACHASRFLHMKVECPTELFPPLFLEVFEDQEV
# Chain of zebrafish Thyroid Hormone Receptor alpha (TRa), thraa (gene 30670) (Q98867 whole entry, looked up, the tested form may be a part): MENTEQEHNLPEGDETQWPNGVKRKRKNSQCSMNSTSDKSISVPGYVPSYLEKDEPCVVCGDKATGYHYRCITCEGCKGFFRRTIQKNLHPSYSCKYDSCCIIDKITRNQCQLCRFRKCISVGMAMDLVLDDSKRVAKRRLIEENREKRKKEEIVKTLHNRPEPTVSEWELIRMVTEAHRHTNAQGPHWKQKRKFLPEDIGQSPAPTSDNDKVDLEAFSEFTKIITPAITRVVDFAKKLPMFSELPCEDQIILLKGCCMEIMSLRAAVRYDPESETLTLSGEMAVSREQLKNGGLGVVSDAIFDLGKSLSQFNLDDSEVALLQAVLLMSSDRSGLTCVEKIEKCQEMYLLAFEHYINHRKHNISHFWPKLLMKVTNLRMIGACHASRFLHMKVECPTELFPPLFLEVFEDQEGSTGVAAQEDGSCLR
# Chain of zebrafish Thyroid Hormone Receptor beta (TRb), thrb (gene 30607) (Q9PVE4 whole entry, looked up, the tested form may be a part): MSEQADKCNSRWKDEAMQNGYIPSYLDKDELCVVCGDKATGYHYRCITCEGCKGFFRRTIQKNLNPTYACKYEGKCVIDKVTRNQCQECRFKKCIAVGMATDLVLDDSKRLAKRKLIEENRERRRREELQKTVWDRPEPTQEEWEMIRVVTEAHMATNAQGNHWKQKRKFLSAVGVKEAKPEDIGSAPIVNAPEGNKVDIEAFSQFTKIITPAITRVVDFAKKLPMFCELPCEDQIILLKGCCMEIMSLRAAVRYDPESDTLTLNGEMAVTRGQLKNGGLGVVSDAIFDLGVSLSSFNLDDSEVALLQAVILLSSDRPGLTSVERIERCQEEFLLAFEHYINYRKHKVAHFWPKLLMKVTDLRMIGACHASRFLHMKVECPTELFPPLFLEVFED
# Chain of human Thyroid hormone Receptor beta (TRb), THRB (gene 7068) (P10828 whole entry, looked up, the tested form may be a part): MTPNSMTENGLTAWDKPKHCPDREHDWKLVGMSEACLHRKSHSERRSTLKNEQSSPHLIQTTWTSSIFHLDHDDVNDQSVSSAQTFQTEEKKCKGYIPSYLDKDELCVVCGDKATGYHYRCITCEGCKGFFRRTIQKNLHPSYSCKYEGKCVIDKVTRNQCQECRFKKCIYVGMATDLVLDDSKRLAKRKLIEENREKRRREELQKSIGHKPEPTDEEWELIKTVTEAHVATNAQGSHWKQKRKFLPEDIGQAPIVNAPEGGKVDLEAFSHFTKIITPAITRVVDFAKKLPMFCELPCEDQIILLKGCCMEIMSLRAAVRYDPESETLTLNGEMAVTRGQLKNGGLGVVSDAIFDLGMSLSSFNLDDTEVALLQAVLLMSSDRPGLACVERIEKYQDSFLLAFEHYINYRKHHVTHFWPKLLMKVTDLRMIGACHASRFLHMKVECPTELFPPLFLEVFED
# Chain of Peroxisome proliferator-activated receptor gamma (Homo sapiens) (P37231 whole entry, looked up, the tested form may be a part): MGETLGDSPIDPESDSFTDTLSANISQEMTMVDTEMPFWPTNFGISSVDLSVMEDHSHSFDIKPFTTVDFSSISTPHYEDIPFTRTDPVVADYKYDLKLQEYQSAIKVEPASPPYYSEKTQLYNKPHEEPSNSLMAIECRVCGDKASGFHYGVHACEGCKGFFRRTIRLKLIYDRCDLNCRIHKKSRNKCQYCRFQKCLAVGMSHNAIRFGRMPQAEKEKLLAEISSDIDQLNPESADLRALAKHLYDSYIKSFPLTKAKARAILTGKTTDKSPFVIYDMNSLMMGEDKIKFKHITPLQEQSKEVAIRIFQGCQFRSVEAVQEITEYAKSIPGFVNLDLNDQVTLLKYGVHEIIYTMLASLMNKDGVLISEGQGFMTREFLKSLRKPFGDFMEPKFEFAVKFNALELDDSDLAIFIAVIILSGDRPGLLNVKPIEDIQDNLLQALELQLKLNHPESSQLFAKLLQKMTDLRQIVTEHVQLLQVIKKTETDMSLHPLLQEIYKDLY
# Chain of human Thyroid hormone Receptor alpha (TRa), THRA (gene 7067) (P10827 whole entry, looked up, the tested form may be a part): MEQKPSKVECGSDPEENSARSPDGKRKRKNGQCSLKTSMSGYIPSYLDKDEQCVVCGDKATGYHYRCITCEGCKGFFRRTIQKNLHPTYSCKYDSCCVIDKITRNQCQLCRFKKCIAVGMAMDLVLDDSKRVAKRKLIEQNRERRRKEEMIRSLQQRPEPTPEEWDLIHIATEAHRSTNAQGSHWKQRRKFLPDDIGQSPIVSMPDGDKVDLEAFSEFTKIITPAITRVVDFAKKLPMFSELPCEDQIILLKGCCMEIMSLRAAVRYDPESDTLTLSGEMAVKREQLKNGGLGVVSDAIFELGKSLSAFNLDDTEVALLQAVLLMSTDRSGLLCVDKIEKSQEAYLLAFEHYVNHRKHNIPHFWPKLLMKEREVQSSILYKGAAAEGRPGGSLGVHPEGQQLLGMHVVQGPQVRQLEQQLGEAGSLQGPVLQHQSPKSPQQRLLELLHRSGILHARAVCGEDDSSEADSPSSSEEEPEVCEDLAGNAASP
# Chain of Nuclear receptor subfamily 1 group I member 2 (Mus musculus) (O54915 whole entry, looked up, the tested form may be a part): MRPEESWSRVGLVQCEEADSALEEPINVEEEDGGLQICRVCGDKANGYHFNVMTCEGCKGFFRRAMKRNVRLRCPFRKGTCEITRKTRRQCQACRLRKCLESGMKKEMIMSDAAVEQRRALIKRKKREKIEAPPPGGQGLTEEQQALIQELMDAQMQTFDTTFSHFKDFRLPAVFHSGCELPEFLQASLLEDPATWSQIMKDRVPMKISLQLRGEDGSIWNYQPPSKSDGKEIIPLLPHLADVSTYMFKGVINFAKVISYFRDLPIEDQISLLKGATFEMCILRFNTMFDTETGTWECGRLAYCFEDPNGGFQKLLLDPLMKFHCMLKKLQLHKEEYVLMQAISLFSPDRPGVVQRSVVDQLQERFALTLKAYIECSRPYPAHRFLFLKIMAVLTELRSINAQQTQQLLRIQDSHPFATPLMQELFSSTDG
# Chain of Estrogen receptor (Homo sapiens) (P03372 whole entry, looked up, the tested form may be a part): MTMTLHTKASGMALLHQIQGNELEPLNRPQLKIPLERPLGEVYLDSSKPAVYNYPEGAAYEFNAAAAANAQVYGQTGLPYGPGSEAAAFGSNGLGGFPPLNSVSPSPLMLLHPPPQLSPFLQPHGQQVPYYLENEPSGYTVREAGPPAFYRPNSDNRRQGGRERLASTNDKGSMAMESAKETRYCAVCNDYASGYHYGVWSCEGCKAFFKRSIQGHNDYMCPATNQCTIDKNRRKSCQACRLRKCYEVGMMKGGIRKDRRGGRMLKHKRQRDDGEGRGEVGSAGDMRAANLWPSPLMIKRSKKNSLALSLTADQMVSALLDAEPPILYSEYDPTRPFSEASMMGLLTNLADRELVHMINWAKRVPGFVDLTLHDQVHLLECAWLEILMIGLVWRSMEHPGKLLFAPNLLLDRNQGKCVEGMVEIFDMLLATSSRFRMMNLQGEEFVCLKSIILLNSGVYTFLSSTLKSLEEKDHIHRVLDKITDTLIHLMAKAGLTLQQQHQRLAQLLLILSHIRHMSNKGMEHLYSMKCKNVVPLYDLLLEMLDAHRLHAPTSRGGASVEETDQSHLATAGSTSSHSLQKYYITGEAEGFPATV
smiles,measurement,setting,value
O=C(O)Cc1cc(I)c(Oc2cc(I)c(O)c(I)c2)c(I)c1,outcome,[1],inactive
same,outcome,[2],inactive
same,outcome,[3],inactive
same,outcome,[4],inactive
same,AC50,[5],524 nM (active) and 681 nM (active)
same,AC50,[6],0.56 µM (active)
same,outcome,[6],inactive
same,outcome,[7],inactive
same,AC50,[8],123 nM (active) and 54.3 nM (active)
same,outcome,[9],inactive
same,AC50,[10],91.9 nM (active) and 48.7 nM (active)
same,outcome,[11],inactive
same,AC50,[12],45.5 nM (active) and 14.4 nM (active)
same,AC50,[13],75.3 nM (active) and 30.2 nM (active)
same,AC50,[14],86.6 nM (active) and 15.1 nM (active)
same,AC50,[15],38.4 nM (active) and 12.3 nM (active)
O=c1c(-c2ccc(O)cc2)coc2cc(O)ccc12,outcome,[1],inactive
same,AC50,[2],983 nM (active) and 478 nM (active)
same,AC50,[3],3.4 µM (active) and 1.67 µM (active)
same,outcome,[4],inactive
same,outcome,[16],inactive
same,AC50,[17],1.14 µM (active) and 219 nM (active)
same,outcome,[5],inactive
same,outcome,[6],inactive
same,outcome,[8],inactive
same,outcome,[9],inactive
same,outcome,[10],inactive
same,outcome,[11],inactive
same,outcome,[12],inactive
same,outcome,[18],inactive
same,outcome,[13],inactive
same,outcome,[14],inactive
same,outcome,[15],inactive
c1ccc2c(c1)ccc1ccccc12,outcome,[2],inactive
same,AC50,[3],80.9 µM (active)
same,outcome,[3],inactive
same,AC50,[19],21.3 µM (active)
same,outcome,[19],inactive
same,AC50,[17],57.3 µM (active)
same,outcome,[17],inactive
same,outcome,[5],inactive
same,outcome,[6],inactive
same,outcome,[7],inactive
same,outcome,[9],inactive
same,outcome,[10],inactive
same,outcome,[11],inactive
same,outcome,[12],inactive
same,outcome,[18],inactive
same,outcome,[13],inactive
same,outcome,[14],inactive
same,outcome,[15],inactive
Oc1cc2ccccc2c2ccccc12,outcome,[20],inactive
same,outcome,[3],inactive
same,AC50,[5],8.93 µM (active)
same,outcome,[5],inactive
same,AC50,[6],6.98 µM (active)
same,outcome,[7],inactive
same,AC50,[8],10.6 µM (active)
same,outcome,[8],inactive
same,AC50,[10],10.6 µM (active)
same,outcome,[10],inactive
same,AC50,[12],33.4 µM (active)
same,AC50,[18],15.7 µM (active)
same,AC50,[13],33.4 µM (active)
same,AC50,[14],33.4 µM (active)
same,outcome,[14],inactive
same,AC50,[15],16.3 µM (active)
